Screening data (PubChem)
Cycloheximide cs: affects cycloheximide protein synthesis inhibition readout, counter-screen; cell reporter, cycloheximide protein synthesis inhibition counterscreen; max response, %; 300,000 tested, 12% active; in the data active means max response mostly above about 13%, no sharp cut-off; inactive means mostly below about 14%; further: read at 38.3 µM for the half of the compounds with a filed dose; 0% is about no effect
RE007 growth inh: less growth of the S. pombe RE007 Vpr strain. AID 651644. 360,000 tested, 0.21% active. S. pombe RE007 Vpr strain, BacTiter-Glo ATP luminescence, 24 h. Potency, µM (series often up to 92.2 µM), for the others: at the highest dose activity change, negative = less growth, most hits filed as inhibitors; active means well fitted falling curve with a large enough effect; inconclusive means small, poorly fitted or top-dose-only effect; inactive means no such curve, though single readings can be large or run the other way; further: potency means the concentration at half of the fitted maximal effect; on the % scale 0 is the no-effect control and ±100 the full control effect; nearly all actives have a fitted effect of over 50% in size
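Fission yeast RE007 carrying one integrated HIV-1 vpr copy, seeded at OD 0.01 in PMG+AL medium with 23 nL pinned compound. Grown 24 h at 30 degrees; viability read by BacTiter-Glo luminescence after 5 min.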
LmPK inhibitor: inhibitors of Leishmania mexicana pyruvate kinase. 290,000 tested, 0.37% active. Potency, µM (doses to about 57.5 µM), without a hit: at the highest dose activity change, negative = inhibition, most hits filed as inhibitors. purified LmPK, Kinase-Glo ATP luminescence, 1 h; further: potency means the concentration at half of the fitted maximal effect; on the % scale 0 is the no-effect control and ±100 the full control effect
Target sequence (Q27686 whole entry, looked up): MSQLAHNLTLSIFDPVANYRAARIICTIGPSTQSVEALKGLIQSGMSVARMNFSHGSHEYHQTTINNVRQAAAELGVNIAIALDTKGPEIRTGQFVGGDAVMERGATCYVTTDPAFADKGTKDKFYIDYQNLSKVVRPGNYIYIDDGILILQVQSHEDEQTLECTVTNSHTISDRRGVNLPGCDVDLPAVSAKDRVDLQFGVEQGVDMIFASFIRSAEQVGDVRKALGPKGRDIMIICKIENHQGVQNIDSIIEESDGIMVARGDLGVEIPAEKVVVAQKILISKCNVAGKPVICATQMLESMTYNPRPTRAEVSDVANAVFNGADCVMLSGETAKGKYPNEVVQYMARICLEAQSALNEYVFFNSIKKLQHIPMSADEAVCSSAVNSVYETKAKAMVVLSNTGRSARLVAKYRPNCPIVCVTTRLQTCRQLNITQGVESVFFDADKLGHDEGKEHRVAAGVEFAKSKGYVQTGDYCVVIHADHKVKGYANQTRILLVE
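Screened at intermediate enzyme activity to detect both inhibitors and activators: LmPK at 0.1 nM, with a 0.5 nM enzyme column as activation reference. PEP 0.5 mM, ADP 0.1 mM; ATP detected by luminescence after 1 h.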
Shiga toxin inh: Shiga toxin inhibition; Vero cells, Shiga toxin protein synthesis inhibition reporter; inhibition, % at 38.7 µM; 290,000 tested, 9.2% active; in the data active means inhibition mostly above about 28%, no sharp cut-off; inactive means mostly below about 43%; further: 0% is about no effect
Giardia FBPA inh-1: inhibitors of Giardia lamblia fructose-1,6-bisphosphate aldolase; A8B2U2; purified Giardia FBPA; Potency, µM (series often up to 59.6 µM), without a hit: top-dose activity, negative = inhibition, hits mostly inhibitors; 290,000 tested, 0.71% active; AID 2451; further: potency means the concentration at half of the fitted maximal effect; on the % scale 0 is the no-effect control and ±100 the full control effect; nearly all actives have a fitted effect of over 55% in size
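40 nM FBPA preincubated 10 min at RT with compound (up to 57.5 uM final), then substrate plus GAPDH/TPI/NAD/arsenate coupling and diaphorase/resazurin added. Fluorescence read after 20 min at RT, 525/598 nm.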
TbPYK inhibitor: blocks Trypanosoma brucei pyruvate kinase | Q57TT1 | TbPYK enzyme, Kinase-Glo Plus ATP luminescence, 45 min | Potency, µM (series often up to 76.8 µM), without a hit: at the top dose activity, negative = inhibition, actives largely listed as inhibitors | 410,000 tested, 0.12% active; further: potency means the concentration at half of the fitted maximal effect; on the % scale 0 is the no-effect control and ±100 the full control effect; nearly all actives have a fitted effect of over 50% in size
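T. brucei PYK with substrate was exposed to pin-transferred compounds across a concentration series, then started with 130 uM ADP (final). After 45 min at room temperature, Kinase-Glo Plus luminescence was read, normalized and curve-fitted.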
Giardia growth: inhibitors of Giardia lamblia growth; Potency, µM (doses to about 57.5 µM), for the others: top-dose activity change, negative = inhibition, most hits filed as inhibitors; shares compounds with Giardia FBPA inh-1; Giardia lamblia trophozoite growth inhibition; 1,500 tested, 5% active; AID 2785;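 further: potency means the concentration at half of the fitted maximal effect; trophozoites exposed to compound for 48 h at 37 °C; on the % scale 0 is the no-effect control and ±100 the full control effect; nearly all actives have a fitted effect of over 70% in size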
Mammal cell tox: counter-screen for Giardia aldolase inhibitors: mammalian cell toxicity. shares compounds with Giardia FBPA inh-1. mammalian cell viability counter-screen, qHTS. Potency, µM (doses to about 57.5 µM), for inactives: at the highest dose viability change, negative = toxicity, actives largely listed as inhibitors. 1,500 tested, 4% active;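 further: Chinese hamster ovary cells used as mammalian cytotoxicity surrogate; viability measured as cellular ATP by luminescence; potency means the concentration at half of the fitted maximal effect; compound exposure lasted 48 h before reading; on the % scale 0 is the no-effect control and ±100 the full control effect; nearly all actives have a fitted effect of over 60% in size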
Giardia FBPA inh-2: confirmation of Giardia fructose-bisphosphate aldolase inhibitors | Potency, µM (highest dose often 57.5 µM), inactives show at the top dose activity change, negative = inhibition, actives largely listed as inhibitors | 1,500 tested, 5% active | shares compounds with Giardia FBPA inh-1 | purified Giardia aldolase enzyme activity, qHTS; further: potency means the concentration at half of the fitted maximal effect; on the % scale 0 is the no-effect control and ±100 the full control effect; nearly all actives have a fitted effect of over 45% in size
Rabbit aldolase: blocks rabbit muscle aldolase in Giardia aldolase selectivity test | AID 2794 | Potency, µM (titrated, usually from 57.5 µM), inactives show at the highest dose activity, negative = inhibition, most hits filed as inhibitors | Rabbit muscle FBPA enzyme inhibition, selectivity counter-screen | shares compounds with Giardia FBPA inh-1 | 1,500 tested, 4% active; further: potency means the concentration at half of the fitted maximal effect; on the % scale 0 is the no-effect control and ±100 the full control effect; nearly all actives have a fitted effect of over 60% in size
Target sequence (P00883 whole entry, looked up): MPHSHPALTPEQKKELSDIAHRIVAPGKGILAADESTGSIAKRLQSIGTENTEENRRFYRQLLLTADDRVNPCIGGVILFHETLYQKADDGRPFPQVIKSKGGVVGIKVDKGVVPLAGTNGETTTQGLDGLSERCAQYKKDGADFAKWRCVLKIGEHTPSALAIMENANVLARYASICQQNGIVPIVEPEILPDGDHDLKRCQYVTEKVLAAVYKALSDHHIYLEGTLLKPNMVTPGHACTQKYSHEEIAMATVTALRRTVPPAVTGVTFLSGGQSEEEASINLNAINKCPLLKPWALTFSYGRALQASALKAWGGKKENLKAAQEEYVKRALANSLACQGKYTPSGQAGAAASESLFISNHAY
GAPDH counter: counter-screen for Giardia aldolase inhibitors: GAPDH coupling enzyme | shares compounds with Giardia FBPA inh-1 | GAPDH coupling enzyme counterscreen, biochemical, qHTS | Potency, µM (series often up to 57.5 µM), without a hit: top-dose activity change, negative = inhibition, most hits filed as inhibitors | 1,500 tested, 6% active; further: potency means the concentration at half of the fitted maximal effect; on the % scale 0 is the no-effect control and ±100 the full control effect; nearly all actives have a fitted effect of over 55% in size
* = called active by the depositor; ? = inconclusive; . = not tested or not shown; [ ] = remark or other dose. Only a selection was taken, and hits are over-represented in it overall. Unless noted, the call rests on the fitted dose curve; in most records, active means well fitted curve in the direction sought with a large enough effect; inconclusive means small, poorly fitted or top-dose-only effect, or another doubt; inactive means no such curve, though single readings can be large; an effect the other way counts as inactive or inconclusive.

SMILES | Cycloheximide cs | RE007 growth inh | LmPK inhibitor | Shiga toxin inh | Giardia FBPA inh-1 | TbPYK inhibitor | Giardia growth | Mammal cell tox | Giardia FBPA inh-2 | Rabbit aldolase | GAPDH counter
C[C@@H]1C(=O)OC2C[C@@]34[C@H]5C[C@@H](C(C)(C)C)[C@@]36C(O)C(=O)O[C@H]6O[C@@]4(C(=O)O5)[C@]21O (some centres not stated) | 4 | . | . | 7 | 6% | . | . | . | . | . | .
O=C(O)CCC(=O)c1ccc2c(c1)OCCO2 | 8 | -7% | -3% | 10 | 0% | 4% | . | . | . | . | .
CCN1CCN(C(=O)c2ccc(COc3ccc(Cl)cc3)o2)CC1 | -4 | -7% | -4% | -7 | . | -3% | . | . | . | . | .
N/C(=N\NS(=O)(=O)c1ccccc1C(F)(F)F)c1ccccn1 | 13 | 7% | 7% | 11 | 18µM* | -5% | 6%[10.4 µM] | 7% | 13% | 11% | 7%
CCOC(=O)N1CCN(Cc2ccc3ccccc3c2)CC1 | -2 | -11% | 1% | -6 | 25µM* | 17% | 9%[10.4 µM] | 9% | 3% | 8% | 2%
COc1ccc(/C=C2\SC(=NCc3ccccc3)NC2=O)cc1 | 9 | -25% | 7% | 5 | 2% | 2% | . | . | . | . | .
COc1ccccc1CN1C[C@@H]2C[C@@H](c3[nH]c4c(C)cccc4c3C)N3CCC[C@@]23C1=O | -3 | -15% | 4% | -4 | -10% | 2% | . | . | . | . | .
O=C(Nc1ccc(F)c([N+](=O)[O-])c1)c1cccs1 | 10 | -13% | -14% | 3 | -4% | 2% | . | . | . | . | .
C#CCOCC1CNC(=S)O1 (configuration not stated) | . | -13% | . | . | . | -1% | . | . | . | . | .
COc1ccc(-c2cn[nH]c2N)cc1 | 11 | 6% | -1% | -3 | 12% | 3% | . | . | . | . | .
COC(=O)CC1C(=O)NCCN1C(=S)NC(=O)c1ccccc1[N+](=O)[O-] (configuration not stated) | -4 | -3% | 1% | -8 | 7.1µM* | -8% | -36% | -12% | 2% | 2% | 13%
Nc1ccc2oc(-c3cc(Br)ccc3Cl)nc2c1 | -4 | -2% | 6% | 4 | -1% | 1% | . | . | . | . | .
N#CCCN(Cc1cccnc1)C(=S)NC(=O)c1ccc(S(=O)(=O)N2CCCC2)cc1 | 1 | 4% | -1% | -9 | 7.9µM* | ? | 10% | 7% | -2% | 5% | 12%
CNC(=S)N/N=C/c1ccccc1OCC(=O)O | 16 | -5% | 0% | 18 | 20µM* | 9% | ? | -2% | -8% | -1% | -7%
Nc1nnnn1CC(=O)N/N=C/c1ccccn1 | 1 | -1% | -5% | -8 | 18µM* | 3% | -15% | 0% | 2% | 2% | -1%
OC(c1ccc(Cl)cc1)c1nccc2ccccc12 (configuration not stated) | 9 | 4% | -1% | . | ? | -1% | . | . | . | . | .
CCc1ccccc1NC(=O)CN(c1ccc(OC)cc1OC)S(=O)(=O)c1ccccc1 | -1 | 8% | -2% | -8 | 5% | -15% | . | . | . | . | .
CCOC(=O)N1CCN(Cc2ccccn2)CC1 | 2 | -6% | -5% | -4 | 14µM* | 0% | 33% | -10% | 0% | 3% | 6%
CC(C)(C)OC(=O)NCCCC(CCCNC(=O)OC(C)(C)C)C(=O)O | 9 | -16% | -3% | -12 | 8% | -2% | . | . | . | . | .
Cc1cccc(-n2cnc(C(=O)O)c2)n1 | -3 | 12% | -3% | -5 | 20µM* | 2% | 10%[10.4 µM] | 22% | 2% | -2% | 4%
S=c1[nH]nc(C2CCCCC2)n1/N=C/c1ccccc1Br | 1 | -11% | -25% | 30 | 15% | ? | . | . | . | . | .
COc1ccc(CC(=O)NCc2cccc(Cl)c2)cc1S(=O)(=O)N1CCOCC1 | . | 0% | . | . | . | 2% | . | . | . | . | .
CCOc1cc(-c2noc(-c3cccnc3)n2)ccc1OC | 1 | 9% | -1% | -8 | 6% | 5% | . | . | . | . | .
Cc1ccccc1NC(=O)CSc1nc(-c2ccccc2)cn1-c1ccccc1F | . | . | . | . | . | 0% | . | . | . | . | .
Cc1ccc(OCCCC(=O)Nc2nc3ccccc3[nH]2)cc1 | 6 | 3% | 2% | 5 | 4% | 3% | . | . | . | . | .
SMILES | Cycloheximide cs | RE007 growth inh | LmPK inhibitor | Shiga toxin inh | Giardia FBPA inh-1 | TbPYK inhibitor | Giardia growth | Mammal cell tox | Giardia FBPA inh-2 | Rabbit aldolase | GAPDH counter
CCC(=O)OCC(=O)[C@@]1(OC(=O)CC)[C@H](C)C[C@@H]2[C@@H]3[C@H]([C@@H](O)C[C@@]21C)[C@]1(C)C=CC(=O)C=C1C[C@@H]3Cl | . | . | . | . | -2%[21.7 µM] | 2%[33.2 µM] | . | . | . | . | .
O=C(NNC(=O)c1ccccc1[N+](=O)[O-])c1ccccn1 | 4 | -14% | -5% | 9 | 16µM* | 0% | -15%[10.4 µM] | -16% | -5% | -6% | -14%
CC(NC(=O)NNC(N)=S)(C(F)(F)F)C(F)(F)F | -3 | -12% | -3% | 8 | 18µM* | -3% | 31% | 9% | 6% | 7% | 8%
CCCCCCCCCCCCCCCCOCCOCCOCCOCCOCCOCCOCCOCCOCCOCCOCCOCCOCCOCCOCCOCCOCCOCCOCCOCCO | . | . | . | . | . | 3% | . | . | . | . | .
O=C(CSc1nnc(NC(=O)Nc2ccccc2)s1)Nc1cccc(F)c1 | . | . | . | . | . | -6% | . | . | . | . | .
COc1cc(CN2CCC(C(=O)NCC(C)(C)CN(C)C)CC2)ccc1OCc1ccccc1 | 13 | -10% | -7% | . | 22µM* | 12% | ? | -20% | 9% | 6% | 11%
CCOC(=O)c1c(C)oc2c1c(C=NCC1CCCO1)c(O)c1ccccc12 (configuration not stated) | -3 | -21% | 1% | -11 | ? | 1% | . | . | . | . | .
Cc1cc(NC(=O)CC#N)n(-c2nc3ccccc3[nH]2)n1 | -1 | 9% | 1% | -9 | 16µM* | 2% | -8% | -16% | 0% | 3% | 7%
Cc1ccccc1C(=O)N(Cc1ccc(N(C)C)cc1)Cc1ccco1 | . | . | . | . | . | -5% | . | . | . | . | .
COCCNC(=S)NNc1ccc(Cl)c(C(=O)O)c1 | -3 | -1% | 8% | 12 | 7.1µM* | -22% | ? | 4% | -8% | -4% | -7%
COc1ccc(Cc2c(O)[nH]c(=S)[nH]c2=O)cc1 | -4 | 14% | -2% | -4 | 25µM* | ? | -13%[10.4 µM] | 15% | -6% | 11% | 11%
O=[N+]([O-])c1cccc(CN2CCN(Cc3ccc(Cl)cc3)CC2)c1 | -3 | 1% | 7% | 6 | 18µM* | 9% | ? | -11% | 6% | 2% | 9%
